Experimental data reported in PubChem BioAssay (Tox21).
Where “and” joins values, the source holds several entries; their conditions need not be identical. Equal values may be shown once. Inconclusive results are not listed. Some structures have more than one record in an assay (separate samples or runs), and their calls can disagree. Calls of active or inactive are those of the source. Unless noted, the call rests on the fitted dose curve; in most records, active means well fitted curve in the direction sought with a large enough effect in the repeat runs; inconclusive means weak or mixed curves; inactive means no such curve, though single readings can be large; an effect the other way counts as inactive or inconclusive.

How the values were obtained:
[1] = molecular target: Thyrotropin receptor (Homo sapiens) (UniProt P16473); assay: qHTS assay to identify small molecule agonists of the thyroid stimulating hormone receptor (TSHR) signaling pathway (AID 1224843; calls by dose curve; further: nearly all actives have a fitted effect of over 45% in size)
Thyrotropin receptor (Homo sapiens), sequence (P16473 whole entry, looked up): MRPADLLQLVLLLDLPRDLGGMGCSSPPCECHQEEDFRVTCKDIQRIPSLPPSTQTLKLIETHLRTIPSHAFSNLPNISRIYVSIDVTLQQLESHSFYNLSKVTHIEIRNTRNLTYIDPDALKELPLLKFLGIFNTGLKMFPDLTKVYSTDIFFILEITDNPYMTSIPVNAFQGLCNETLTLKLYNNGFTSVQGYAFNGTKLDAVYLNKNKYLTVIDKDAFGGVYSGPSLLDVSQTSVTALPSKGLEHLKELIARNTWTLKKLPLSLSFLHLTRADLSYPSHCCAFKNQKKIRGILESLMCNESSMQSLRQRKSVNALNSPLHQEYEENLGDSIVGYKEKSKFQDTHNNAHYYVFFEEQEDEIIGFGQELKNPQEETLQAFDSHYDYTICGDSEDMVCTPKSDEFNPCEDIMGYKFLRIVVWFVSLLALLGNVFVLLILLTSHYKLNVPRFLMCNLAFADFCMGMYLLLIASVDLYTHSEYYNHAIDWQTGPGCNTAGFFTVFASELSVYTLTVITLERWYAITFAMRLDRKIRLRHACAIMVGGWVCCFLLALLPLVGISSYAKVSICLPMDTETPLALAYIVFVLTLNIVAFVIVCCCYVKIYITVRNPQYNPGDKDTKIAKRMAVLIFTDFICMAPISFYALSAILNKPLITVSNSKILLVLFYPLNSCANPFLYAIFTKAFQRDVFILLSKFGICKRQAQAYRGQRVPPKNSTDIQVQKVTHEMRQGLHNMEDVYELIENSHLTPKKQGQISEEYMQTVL
How it was run: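 Agonist-mode screen: TSHR HEK293 cells received test chemicals for half an hour at room temperature, then HTRF cAMP detection reagents for one hour prior to fluorescence measurement. Each chemical ran as a 15-concentration series, triplicated.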

[2] = qHTS assay to identify small molecule agonists of the hypoxia (HIF-1) signaling pathway - cell viability counter screen (AID 1224844; calls by dose curve; further: nearly all actives have a fitted effect of over 50% in size)
How it was run: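 In this counter screen, HRE-bla ME-180 cell viability after 17 hrs of compound exposure at 37C was read by CellTiter-Glo luminescence, multiplexed with the beta-lactamase reporter measurement.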

[3] = qHTS assay to identify small molecule agonists of the hypoxia (HIF-1) signaling pathway (AID 1224846; active means well fitted activation curve with a large enough effect in the signal ratio in the repeat runs, not every such curve was filed as active; the % refers to the signal ratio)
How it was run: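 ME-180 HRE-bla reporter cells; compounds in DMSO, 17 h at 37C; read-out beta-lactamase via CCF4-AM FRET.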

[4] = qHTS assay to identify small molecule agonists of H2AX - cell viability counter screen (AID 1224847; calls by dose curve; further: nearly all actives have a fitted effect of over 30% in size; further: potency means the concentration at half of the fitted maximal effect)
How it was run: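 Quantitative HTS viability measurement: CHO-K1 wild-type cells in serum (10% FBS) medium, short 3 hr drug exposure at 37C with 0.76% DMSO, CellTiter-Glo luminescent detection.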

[5] = qHTS assay to identify small molecule antagonists of the estrogen related receptor (ERR) signaling pathway from Tox21 library (AID 1224848); further: nearly all actives have a fitted effect of over 50% in size; further: potency means the concentration at half of the fitted maximal effect
How it was run: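 Quantitative high-throughput format: ERR reporter cells (2,000/well) pre-incubated 6 h, treated 18 h at 37 C with compounds in DMSO alongside positive and negative controls, then read by ONE-Glo luminescence.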

[6] = qHTS assay to identify small molecule agonists of the estrogen related receptor (ERR) signaling pathway from Tox21 library (AID 1224849; calls by dose curve; further: nearly all actives have a fitted effect of over 15% in size); conditions: ERR reporter cell line, ONE-Glo luciferase, 18 h
How it was run: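 Luciferase activity in ERR pathway reporter cells served as the agonist readout; exposure lasted 18 h at 37 C, with ONE-Glo detection after 30 min at room temperature.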

[7] = qHTS RealTime-Glo MT Cell Viability Assay in HepG2 cells - 24 hour (AID 1224867); further: nearly all actives have a fitted effect of over 50% in size
How it was run: (§1)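 Tox21 10K library screened in qHTS format on HepG2 cells carrying RealTime-Glo reagents. Compounds were added after a 5 h preincubation, and the luminescent signal from continuous culture was measured repeatedly during 40 h treatment.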

[8] = qHTS RealTime-Glo MT Cell Viability Assay in HEK293 cells - 32 hour (AID 1224868); further: nearly all actives have a fitted effect of over 50% in size; further: potency means the concentration at half of the fitted maximal effect
How it was run: (§2)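 Luminescence generated by NanoLuc from substrate produced by living HEK293 cells served as the viability signal. Each value reflects the reading at its stated time point during continuous 40 h compound exposure at 37 C.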

[9] = A CellTox Green Cytotoxicity Assay to monitor cytotoxicity in HEK293 cells - 0 hour (AID 1224869); further: nearly all actives have a fitted effect of over 50% in size
How it was run: (§3)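 Real-time, in one plate: 600 HEK293 cells/well with dead-cell DNA dye, pinned compound after 5 h, 37 C incubation over 40 h; viable cells give no appreciable fluorescence.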

[10] = qHTS RealTime-Glo MT Cell Viability Assay in HepG2 cells - 40 hour (AID 1224870); further: nearly all actives have a fitted effect of over 50% in size
How it was run: (§4)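 HepG2 cells (600/well) mixed with RealTime-Glo MT reagent, settled 5 h at 37 C/5% CO2 before compound addition. Nonlytic NanoLuc luminescence from viable-cell prosubstrate reduction read repeatedly during 40 h treatment at 37 C.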

[11] = A CellTox Green Cytotoxicity Assay to monitor cytotoxicity in HEK293 cells - 40 hour (AID 1224871); further: nearly all actives have a fitted effect of over 45% in size; further: potency means the concentration at half of the fitted maximal effect
How it was run: as §3

[12] = qHTS RealTime-Glo MT Cell Viability Assay in HepG2 cells - 8 hour (AID 1224873); further: nearly all actives have a fitted effect of over 55% in size
How it was run: as §4

[13] = A CellTox Green Cytotoxicity Assay to monitor cytotoxicity in HEK293 cells - 24 hour (AID 1224875); further: nearly all actives have a fitted effect of over 45% in size
How it was run: as §3

[14] = A CellTox Green Cytotoxicity Assay to monitor cytotoxicity in HepG2 cells - 16 hour (AID 1224876); further: nearly all actives have a fitted effect of over 45% in size
How it was run: (§5)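 Cytotoxicity was tracked as dead-cell DNA fluorescence in HepG2 cells treated with test compounds at 37 C; each time-point value comes from one kinetic series spanning 0, 8, 16, 24, 32 and 40 h.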

[15] = qHTS RealTime-Glo MT Cell Viability Assay in HepG2 cells - 32 hour (AID 1224877); further: nearly all actives have a fitted effect of over 55% in size
How it was run: as §1

[16] = A CellTox Green Cytotoxicity Assay to monitor cytotoxicity in HepG2 cells - 24 hour (AID 1224878); further: nearly all actives have a fitted effect of over 45% in size
How it was run: as §5

[17] = A CellTox Green Cytotoxicity Assay to monitor cytotoxicity in HepG2 cells - 40 hour (AID 1224879); further: nearly all actives have a fitted effect of over 40% in size; further: potency means the concentration at half of the fitted maximal effect
How it was run: as §5

[18] = qHTS assay to identify small molecule agonists of H2AX (AID 1224845; active means well fitted activation curve with a large enough effect in the signal ratio in the repeat runs, not every such curve was filed as active; the % refers to the signal ratio)
How it was run: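 Wild-type CHO-K1 cells, plated overnight, exposed 3hr at 37C to 15 concentrations (0.76% DMSO final). Lysed, then HTRF anti-pH2AX (S139) cryptate and anti-H2AX-d2 antibodies, 24 hr room temperature; 665/620 nm emission read.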

[19] = qHTS RealTime-Glo MT Cell Viability Assay in HEK293 cells - 16 hour (AID 1224872)
How it was run: as §2

[20] = qHTS RealTime-Glo MT Cell Viability Assay in HEK293 cells - 40 hour (AID 1224874); conditions: RealTime-Glo luminescence; max response: stronger effect = lower value; further: nearly all actives have a fitted effect of over 50% in size; further: potency means the concentration at half of the fitted maximal effect
How it was run: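 Kinetic, non-lysing viability readout. Seed HEK293 (600/well) with reagent, incubate 5 h at 37 C/5% CO2, pin 23 nL compound in DMSO, incubate at 37 C, read luminescence at 0, 8, 16, 24, 32, 40 h.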
On the % scale 0 is the no-effect control and ±100 the full control effect.

Cc1ccc(C(=O)c2cc(O)c(O)c([N+](=O)[O-])c2)cc1
49 µM (active) and inactive: Potency [17]
inactive: Potency [1] | Potency [2] | Potency [3] | Potency [4] | activity change, positive = activation ([6]; at 42.5 µM (top of the series)) -49.4% | activity change, positive = activation ([6]; at 92.4 µM (top of the series)) -70.9% | Potency [7] | Potency [8] | Potency [9] | Potency [10] | Potency [11] | Potency [12] | Potency [13] | Potency [14] | Potency [15] | Potency [16]
active: Potency [5] 30.6 µM and 26.6 µM

C=CC(C)(CCC=C(C)C)OC(C)=O (stereo not given)
inactive: Potency [1] | Potency [2] | outcome [18] | Potency [3] | Potency [4] | Potency [7] | Potency [8] | Potency [9] | Potency [10] | Potency [11] | Potency [19] | Potency [12] | Potency [13] | Potency [14] | Potency [16] | Potency [17]

CCC(C)(O)CCCC(C)C (stereo not given)
inactive: Potency [1] | Potency [2] | outcome [18] | Potency [3] | Potency [4] | Potency [7] | Potency [8] | Potency [9] | Potency [10] | Potency [11] | Potency [12] | max response [20] 0.571% and 1.24% | Potency [13] | Potency [14] | Potency [15] | Potency [16] | Potency [17]

CC(C)CC(C)(O)C#CC(C)(O)CC(C)C (stereo not given)
inactive: Potency [1] | Potency [2] | outcome [18] | Potency [3] | Potency [4] | Potency [5] | activity change, positive = activation ([6]; at 92.4 µM (top of the series)) -11.8% and -19.1% | Potency [7] | Potency [8] | Potency [9] | Potency [10] | Potency [11] | Potency [12] | max response [20] -20.8% and -13.4% | Potency [13] | Potency [14] | Potency [15] | Potency [16] | Potency [17]

c1ccc2c(c1)Oc1ccccc1S2
inactive: Potency [1] | Potency [2] | outcome [18] | Potency [3] | Potency [4] | Potency [7] | Potency [8] | Potency [9] | Potency [10] | Potency [12] | max response [20] -19.5% and -6.23% | Potency [14] | Potency [15] | Potency [16] | Potency [17]
49.8 µM (active) and inactive: Potency [11]

CCCCCCCCCC(=O)OC
inactive: Potency [1] | Potency [2] | outcome [18] | Potency [3] | Potency [4] | Potency [7] | Potency [8] | Potency [9] | Potency [10] | Potency [11] | Potency [19] | Potency [12] | Potency [13] | Potency [14] | Potency [16] | Potency [17]

CC(C)OC(=O)C(C)(C)Oc1ccc(C(=O)c2ccc(Cl)cc2)cc1
active: Potency [4] 50.5 µM | Potency [8] 21.9 µM and 10.7 µM | Potency [20] 24.5 µM and 19 µM
inactive: Potency [1] | Potency [2] | outcome [18] | Potency [7] | Potency [9] | Potency [10] | Potency [11] | Potency [12] | Potency [13] | Potency [14] | Potency [16] | Potency [17]

COC(=O)c1ccccc1
active: Potency [20] 12.3 µM
inactive and 11 µM (active): Potency [8]
inactive: Potency [1] | Potency [2] | outcome [18] | Potency [3] | Potency [4] | Potency [7] | Potency [9] | Potency [10] | Potency [11] | Potency [19] | Potency [12] | max response [20] 7.68% | Potency [13] | Potency [14] | Potency [16] | Potency [17]

CN(C)C(=N)N=C(N)N
inactive: Potency [1] | Potency [2] | outcome [18] | Potency [3] | Potency [4] | Potency [7] | Potency [8] | Potency [9] | Potency [10] | Potency [11] | Potency [19] | Potency [12] | max response [20] 2.54% and 1.8% | Potency [13] | Potency [14] | Potency [16] | Potency [17]

CC(C)=CCC/C(C)=C\CO
inactive: Potency [1] | Potency [2] | outcome [18] | Potency [4] | Potency [7] | Potency [8] | Potency [9] | Potency [10] | Potency [11] | Potency [19] | Potency [12] | Potency [13] | Potency [14] | Potency [15] | Potency [16] | Potency [17]

Cn1cnc([N+](=O)[O-])c1Sc1ncnc2nc[nH]c12
active: activity change, positive = activation ([6]; at 92.4 µM (top of the series)) 19.9% | Potency [8] 19.4 µM
inactive: Potency [1] | Potency [2] | outcome [18] | Potency [4] | Potency [5] | activity change, positive = activation ([6]; at 42.5 µM (top of the series)) 8.83% | Potency [7] | Potency [9] | Potency [10] | Potency [12] | Potency [14] | Potency [16]
54.5 µM (active) and inactive: Potency [17]
34.5 µM (active) and inactive: Potency [11]

CCCCC(CC)COP(=O)(OCC(CC)CCCC)OCC(CC)CCCC (stereo not given)
inactive: Potency [1] | Potency [2] | Potency [3] | Potency [4] | Potency [7] | Potency [8] | Potency [9] | Potency [10] | Potency [11] | Potency [19] | Potency [12] | max response [20] -14.5% | Potency [13] | Potency [14] | Potency [15] | Potency [16] | Potency [17]

COc1c(Cl)c(Cl)c(Cl)c(Cl)c1Cl
inactive: Potency [1] | Potency [2] | outcome [18] | Potency [3] | Potency [4] | Potency [5] | activity change, positive = activation ([6]; at 92.4 µM (top of the series)) 0.259% and 0.227% | Potency [7] | Potency [8] | Potency [9] | Potency [10] | Potency [11] | Potency [19] | Potency [12] | max response [20] -6.1% and 5.51% | Potency [13] | Potency [14] | Potency [16] | Potency [17]
